Source: PubChem (Broad Institute)
Many of the other results were omitted from the sample, so hits are more common in it than they were.
IDE exosite FP: displaces the probe from the exo-site of human IDE; P14735; purified IDE, FL-6b probe fluorescence polarization; hits give low values; z-score at 20 µM; hit rate 6.3% among 17,000; AID 1259349;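 active = z-score of -3 or lower, meaning strong loss of probe binding signal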;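 note: His-tagged human IDE residues 42-1019 made in E. coli with 30 nM FL-6b probe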
Target sequence (P14735 42-1019 limits assumed): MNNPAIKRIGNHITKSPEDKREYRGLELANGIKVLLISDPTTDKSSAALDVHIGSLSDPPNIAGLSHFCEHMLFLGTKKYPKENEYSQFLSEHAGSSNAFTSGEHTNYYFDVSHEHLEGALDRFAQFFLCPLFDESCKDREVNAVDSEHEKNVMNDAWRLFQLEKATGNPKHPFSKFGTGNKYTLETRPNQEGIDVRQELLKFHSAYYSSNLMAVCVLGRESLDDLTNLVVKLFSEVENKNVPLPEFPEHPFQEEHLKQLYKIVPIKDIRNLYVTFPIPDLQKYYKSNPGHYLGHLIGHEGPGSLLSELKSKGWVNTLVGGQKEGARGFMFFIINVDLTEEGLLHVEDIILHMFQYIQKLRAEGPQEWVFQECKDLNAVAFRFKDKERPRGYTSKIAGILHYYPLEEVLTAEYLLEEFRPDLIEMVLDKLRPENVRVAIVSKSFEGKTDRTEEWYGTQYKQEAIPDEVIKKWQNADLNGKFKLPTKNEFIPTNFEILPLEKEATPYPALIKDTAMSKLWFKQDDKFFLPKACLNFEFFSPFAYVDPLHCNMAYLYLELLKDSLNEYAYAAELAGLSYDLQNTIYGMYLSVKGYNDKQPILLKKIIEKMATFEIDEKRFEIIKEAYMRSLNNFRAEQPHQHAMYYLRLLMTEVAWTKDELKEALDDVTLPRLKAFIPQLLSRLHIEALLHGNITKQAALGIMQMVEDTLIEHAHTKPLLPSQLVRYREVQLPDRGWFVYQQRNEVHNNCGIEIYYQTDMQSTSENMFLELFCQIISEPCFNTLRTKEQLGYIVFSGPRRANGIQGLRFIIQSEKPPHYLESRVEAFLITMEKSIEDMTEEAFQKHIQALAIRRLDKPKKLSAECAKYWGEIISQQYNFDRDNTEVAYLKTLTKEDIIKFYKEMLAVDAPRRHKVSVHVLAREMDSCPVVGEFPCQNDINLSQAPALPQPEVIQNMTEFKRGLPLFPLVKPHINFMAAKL
An asterisk follows results filed as active.

SMILES	IDE exosite FP
O=C(CC1CC1)N1CC(=O)N2[C@H](C1)[C@@H](c1ccc(C#Cc3ccccc3)cc1)[C@@H]2CO	-8.5*
O=C1CNC[C@H]2[C@H](c3ccc(C#CC4CCCC4)cc3)[C@@H](CO)N12	5.2
COc1ccc(-c2ccc(C3[C@H]4CNC[C@@H]3N4C(=O)NC3CCCC3)cc2)cc1 (stereo partly specified)	3
CCS(=O)(=O)Nc1ccc2c(c1)C(=O)N(C)[C@H]1CC[C@H](CC(=O)NCCCN3CCOCC3)O[C@@H]1CO2	0.45
COc1ccc(S(=O)(=O)Nc2ccc3c(c2)C(=O)N([C@@H](C)CO)C[C@@H](C)[C@@H](CN(C)Cc2ccc(C(F)(F)F)cc2)OCCCC[C@@H](C)O3)cc1	3.3
O=C(c1ccccc1)N1CC(=O)N2[C@H](C1)[C@@H](c1ccc(C#CC3CC3)cc1)[C@@H]2CO	2.1
COc1cccc(-c2ccc([C@@H]3[C@H](CO)N4C(=O)CN(C(=O)CN5CCOCC5)C[C@@H]34)cc2)c1	-6.3*
COCC(=O)N1[C@H](C#N)[C@H](c2ccccc2-c2ccccc2)[C@H]1CO	2.7
COc1ccccc1NC(=O)N1CCCCN2[C@@H](CO)[C@@H](c3ccc(-c4cccc(C)c4)cc3)[C@@H]2C1	-2.2
COCC#Cc1ccc([C@H]2[C@@H](CO)N3CCCCN(Cc4cncnc4)C[C@@H]23)cc1	1.7
CC(C)CC#Cc1ccc([C@H]2[C@H]3CN(C(=O)NC4CCCC4)CCCCN3[C@H]2CO)cc1	1.7
O=C(NC1CCCC1)N1CCCCN2[C@H](CO)[C@H](c3ccc(/C=C/c4ccccc4)cc3)[C@@H]2C1	-9.7*
CC(C)NC(=O)N1CCCCN2[C@H](CO)[C@H](c3ccc(C#C[C@@H](C)O)cc3)[C@@H]2C1	0.6
COc1ccccc1-c1ccccc1[C@@H]1[C@@H](C#N)N(C(=O)C2CCC2)[C@H]1CO	3.9
C[C@@H]1CC=CC[C@H](c2cccc(Cl)c2)NC(=O)[C@@H](Cc2ccccc2)N(C)C(=O)c2ccccc2O1 (mixture of isomers)	0.78
CCCC#Cc1ccc([C@@H]2[C@@H](C#N)N(S(=O)(=O)c3cccc(F)c3)[C@H]2CO)cc1	1.7
CCCNC(=O)N1CC(=O)N2[C@H](CO)[C@H](c3ccc(-c4ccncc4)cc3)[C@@H]2C1	0.13
CCCNC(=O)N1CC(=O)N2[C@H](CO)[C@@H](c3ccc(-c4ccc(C)cc4)cc3)[C@@H]2C1	-0.42
O=C1CNC[C@H]2[C@H](c3ccc(C#CC4CCCCC4)cc3)[C@@H](CO)N12	-1.3
CCCC(=O)Nc1ccc2c(c1)C(=O)N(C)C[C@H](OC)[C@@H](C)CN(Cc1ccc(F)cc1)[C@H](C)CO2	0.18
O=C(NCC[C@@H]1CC[C@H](NC(=O)c2ccncc2)[C@H](CO)O1)Nc1ccc(Cl)cc1	2.2
O=C(Cc1cccnc1)N1CC(=O)N2[C@H](CO)[C@@H](c3ccc(C4=CCCC4)cc3)[C@H]2C1	4.8
COc1cccc(CN2CCCCN3[C@@H](CO)[C@@H](c4ccc(-c5ccccc5OC)cc4)[C@@H]3C2)c1	-1.5
CN1C(=O)c2cc(NC(=O)Nc3ccccc3Cl)ccc2OC[C@H]2O[C@@H](CC(=O)NCCCN3CCOCC3)CC[C@@H]21	-6.1*
CN(C)CC#Cc1ccc([C@H]2[C@@H](CO)N3C(=O)CN(C(=O)c4cccc(F)c4)C[C@@H]23)cc1	1
SMILES	IDE exosite FP
CCN(C[C@H]1[C@@H](c2ccccc2)[C@H](CO)N1C(C)=O)C(=O)c1ccccn1	1.1
N#C[C@H]1[C@H](c2ccccc2C2=CCCCC2)[C@@H](CO)N1C(=O)C1CCOCC1	3.5
COc1cccc(S(=O)(=O)N2C[C@@H](O)COC[C@@H]3O[C@@H](CC(=O)NCCCN4CCOCC4)CC[C@H]32)c1	1.2
CN(C)CC(=O)N1[C@@H](C#N)[C@@H](c2ccc(-c3cccc(C(=O)N(C)C)c3)cc2)[C@@H]1CO	-0.035
C[C@@H](NC(=O)C[C@H]1CC[C@@H]2[C@@H](COc3ccc(NC(=O)C4CCOCC4)cc3C(=O)N2C)O1)c1ccccc1	-1.7
CCC(=O)N1CC(=O)N2[C@H](CO)[C@@H](c3ccc(-c4ccccc4F)cc3)[C@@H]2C1	-5.2*
O=C(Nc1ccc(F)cc1)N1CC(=O)N2[C@H](CO)[C@@H](c3ccc(Br)cc3)[C@@H]2C1	-1.1
COc1ccccc1-c1ccc([C@@H]2[C@H]3CN(C(=O)c4cccnc4)CCCCN3[C@H]2CO)cc1	-4.7*
CN1C(=O)c2cc(NS(=O)(=O)c3cccc(F)c3)ccc2OC[C@@H]2O[C@@H](CC(=O)N3CCc4ccccc4C3)CC[C@@H]21	0.031
COc1ccc2c3c([nH]c2c1)[C@H](CO)N(Cc1ccc(F)cc1)CC31CN(C)C1	-1.1
COc1cccc(NC(=O)C[C@H]2CC[C@@H]3[C@H](COc4ccc(NS(=O)(=O)c5cccc(F)c5)cc4C(=O)N3C)O2)c1	-1
COc1cccc(S(=O)(=O)N2CCCCN3[C@H](CO)[C@@H](c4ccc(-c5cncnc5)cc4)[C@@H]3C2)c1	-0.62
OC[C@H]1[C@@H](c2ccccc2)C2(CN(Cc3ccccc3F)C2)N1Cc1ccccc1F	-0.45
O=C(CC1CC1)N1CC(=O)N2[C@H](CO)[C@H](c3ccc(C#Cc4ccccc4)cc3)[C@@H]2C1	-10*
CCCC#Cc1ccc([C@@H]2[C@H]3CN(C(=O)Nc4ccc(F)cc4)CC(=O)N3[C@H]2CO)cc1	4.3
O=C(c1ccncc1)N1CC(=O)N2[C@H](CO)[C@@H](c3ccc(C#CCC4CCCC4)cc3)[C@@H]2C1	0.71
CC(=O)N1CC(=O)N2[C@H](CO)[C@@H](c3ccc(C#Cc4cccnc4)cc3)[C@H]2C1	1.5
OC[C@H]1[C@@H](c2ccc(-c3ccc(F)cc3)cc2)[C@@H]2CN(Cc3cccnc3)CCCCN12	-1.7
COc1cccc(-c2ccc([C@@H]3[C@@H](CO)N4C(=O)CNC[C@H]34)cc2)c1	-1.2
CCCNC(=O)Nc1ccc2c(c1)C(=O)N(C)[C@H]1CC[C@H](CC(=O)Nc3cc(F)ccc3F)O[C@@H]1CO2	0.59
C[C@@H]1CN([C@@H](C)CO)C(=O)c2cc(NS(=O)(=O)c3cn(C)cn3)ccc2O[C@H]1CN(C)S(=O)(=O)c1ccc(F)cc1	-0.032
O=C(C1CC1)N1CC(=O)N2[C@@H](CO)[C@H](c3ccc(-c4ccccc4F)cc3)[C@@H]2C1	0.71
COCC#Cc1ccc([C@H]2[C@@H](CO)N3CCCCN(C(=O)NC4CCCC4)C[C@@H]23)cc1	-1.2
CS(=O)(=O)N1CC(=O)N2[C@H](C1)[C@@H](c1ccc(C#CC3CCCC3)cc1)[C@@H]2CO	2.4
CCCC#Cc1ccc([C@H]2[C@H](CO)N3C(=O)CN(C(=O)CN4CCOCC4)C[C@@H]23)cc1	1.2
SMILES	IDE exosite FP
COc1ccccc1C#Cc1ccc([C@H]2[C@H](C#N)N(C(=O)C3CCC3)[C@H]2CO)cc1	-8.1*
Cc1cccc(-c2ccc([C@@H]3[C@@H](CO)N4C(=O)CN(C(=O)c5ccccc5)C[C@@H]34)cc2)c1	-5.2*
CN(C[C@H]1[C@@H](c2ccccc2)[C@@H](CO)N1C(=O)C1CC1)C(=O)c1ccccn1	1.4
O=C(c1cccc(F)c1)N1CC(=O)N2[C@H](C1)[C@@H](c1ccc(C3=CCCC3)cc1)[C@@H]2CO	0.83
Cc1cccc(-c2ccc([C@@H]3[C@H](CO)N4C(=O)CN(C(=O)c5cccnc5)C[C@@H]34)cc2)c1	-6.3*
CCC(=O)N1CC(=O)N2[C@@H](CO)[C@H](c3ccc(C#Cc4cccc(F)c4)cc3)[C@@H]2C1	-0.85
COCC#Cc1ccc([C@H]2[C@H](CO)N3CCCCN(S(=O)(=O)c4ccc(OC)cc4)C[C@@H]23)cc1	3.7
CCCC#Cc1ccc([C@H]2[C@H]3CN(C(=O)c4ccc(F)cc4)CC(=O)N3[C@H]2CO)cc1	-1.1
COc1ccc(S(=O)(=O)Nc2ccc3c(c2)[C@H]2C[C@H](CC(=O)N(C)C)O[C@@H](CO)[C@H]2O3)cc1	0.54
